In all, about 51,000 compounds went through this assay and about 600 (1.2%) were called active. Inconclusive results (about 2%) are left out. No stated cut-off is given here; in the data, active means potency below about 11 µM; inconclusive means mostly about 12 µM to 25 µM; inactive means weaker than that;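 the screen sought inhibitors and activators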. The entries come from a sample that favours actives as a whole.
Potency means the concentration at half of the fitted maximal effect.

For the test, the system named is pyruvate kinase (Bacillus stearothermophilus). In words: Pyruvate Kinase. The conditions noted are these: purified pyruvate kinase, luminescence ATP production; ribose 5-phosphate activator present at AC10. On the procedure: Pyruvate kinase (partially purified from Bacillus stearothermophilus) was assayed for its ability to generate ATP from ADP using phosphoenolpyruvate (PEP) as a substrate. ATP generation was detected in a coupled reaction by luciferase-mediated luminescence, an ATP-dependent process. Pyruvate kinase substrates, PEP and ADP, were present in the assay at Km and […]-fold below Km respectively. The enzyme was assayed at an intermediate level of activity to screen for inhibitors and activators. In addition, ribose 5 phosphate, a positive modulator of pyruvate kinase, was included in the assay at AC10 in order to identify possible potentiators.
NCGC Assay Protocol Summary:
Three uL of substrate mix (final concentration, 50 mM imidazole pH 7.2, 50 mM KCl, 7 mM MgCl2, 2 mM PEP, 0.1 mM ADP, 0.7 nM ribose 5 phosphate, 0.01% Tween 20, 0.05% BSA) was dispensed into 1536 well plates. 23 nL of compound were delivered by a pin tool and 1 uL of enzyme mix (final concentration, 10 nM pyruvate kinase, 50 mM imidazole pH 7.2, 0.05% BSA) was added. After centrifugation at 1000 rpm for less than a minute, plates were incubated at room temperature for 2 hours. Three uL of detection and kinase stop mix (PKLight, Cambrex) was added, the plates centrifuged, and luminescence read by a ViewLux (Perkin Elmer) at 5 second exposure/plate. Data were normalized to the controls for AC100 stimulation (5 uM ribose 5 phosphate) and to AC100 inhibition (110 uM luteolin).
With `COc1ccc(OC)c(N=Cc2c(O)[nH]c3ccccc23)c1`, the Potency is > 57 µM (inactive).

Take `CCn1c(CNC(=O)c2ccc(OC)c(OC)c2)nnc1SCC(=O)Nc1ccccc1`: the Potency was > 57 µM (inactive).

On to `O=C(Nc1ccc(Cl)cn1)c1cnn2cccnc12`, for which the Potency is 8.73 µM (active).

Take `CCOC(=O)C1CCN(C(=O)c2oc3ccc(S(=O)(=O)N4CCCCCC4)cc3c2C)CC1`: the Potency is > 57 µM (inactive).

Turning to `Cc1cc(C)c(C#N)c(SCc2ccccc2C(=O)O)n1`, the Potency is > 57 µM (inactive).

`O=C(O)CSCc1nc2ccccc2s1`: the Potency was > 57 µM (inactive).

Regarding `O=C(c1cccc2ccccc12)N1CCN(c2ccccc2F)CC1`, the Potency is 26 µM (inactive).

With `O=C(CN1C(=O)C2C3C=CC(C3)C2C1=O)NCCc1ccccc1Cl` (stereo unspecified), the Potency is > 57 µM (inactive).

For `Cn1c(SCc2c(F)cccc2Cl)nnc1-c1cnccn1`, the Potency is > 57 µM (inactive).

For `O=C(Nc1ncccn1)c1cccs1`, the Potency was > 57 µM (inactive).

Turning to `N#Cc1ccc(OCCN2C(=O)NC3(CCSC3)C2=O)cc1` (stereo unspecified), the Potency was > 57 µM (inactive).

For the molecule `Cc1ccc2c(C(=O)CN3CCCC3)c(C)[nH]c2c1`, the Potency is > 11.4 µM (inactive).

For the molecule `COc1ccccc1NC(=O)C1=C(C)NC2=C(C(=O)CCC2)C1c1ccc(C)o1` (stereo unspecified), the Potency is > 57 µM (inactive).

For the molecule `CN(c1nc2ccccc2n2c(-c3ccco3)nnc12)S(=O)(=O)c1ccccc1`, the Potency was > 57 µM (inactive).

Take `COc1cccc(N(CC(=O)NC2CCCC2)C(=O)Cn2nnc(-c3ccc(C)cc3)n2)c1`: the Potency was > 57 µM (inactive).

Consider `O=C(NCc1ccco1)c1ccc(CS(=O)(=O)Cc2ccc(F)cc2)o1`, for which the Potency was > 57 µM (inactive).

As to `COC(=O)Cc1nc2ccccc2[nH]1`, the Potency was > 57 µM (inactive).

For the molecule `Cc1ccsc1C(=O)OCC(=O)c1cc(C)n(CC2CCCO2)c1C` (stereo unspecified), the Potency is 0.617 µM (active).

Regarding `N#Cc1nc(-c2ccc(OCc3ccccc3)cc2)oc1NCCCN1CCOCC1`, the Potency is 1.88 µM (active).

For the molecule `Fc1ccc(-c2nnc3sc(-c4ccc5c(c4)OCO5)nn23)cc1`, the Potency is > 57 µM (inactive).

Take `Cc1nn(CC(=O)Nc2ccc3c(c2)nc(CN2CCCCC2)n3C)c(=O)c2ccccc12`: the Potency was > 57 µM (inactive).

Regarding `CCc1nnc(NC(=O)CSc2nnc(-c3ccncc3)n2Cc2ccccc2)s1`, the Potency was > 57 µM (inactive).

In the case of `COCCn1c(-c2ccc(OC)c(OC)c2)nc2ccccc21`, the Potency was > 57 µM (inactive).

On to `CCCC(=O)N1CCc2[nH]c3ccccc3c2C1`, for which the Potency was > 25.6 µM (inactive).

On to `COC(=O)c1sc(NC(=O)c2ccc(OC)cc2OC)nc1C`, for which the Potency was 0.093 µM (active).

`Cc1cccc(N2CCN(C(=O)c3cc4c(=O)[nH]c5ccccc5c4n3C)CC2)c1C`: the Potency is > 11.4 µM (inactive).

Turning to `Cc1cccc(NC(=O)c2ccccc2NC(=O)C(C)(C)C)n1`, the Potency is > 57 µM (inactive).

As for `Cc1cc(N2CCCC2)n2nc(C)c(-c3ccccc3)c2n1`, the Potency is > 57 µM (inactive).

In the case of `Cc1c(C(=O)CN2CCOCC2)[nH]c2ccccc12`, the Potency is > 57 µM (inactive).

With `CC(C)c1nc(-c2ccccn2)no1`, the Potency is > 57 µM (inactive).

With `COC(=O)c1ccccc1NC(=O)c1ccccc1NS(C)(=O)=O`, the Potency was > 57 µM (inactive).

As for `CC1CCCN(C(=O)Cn2c(=O)oc3ccccc32)C1` (stereo unspecified), the Potency is > 57 µM (inactive).

Turning to `Cc1ccc2cccc(S(=O)(=O)N3CCN(c4ccccc4F)CC3)c2n1`, the Potency is 6.92 µM (active).

Consider `COc1ccc(CC(=O)n2nc(-c3cccnc3)nc2N)cc1`, for which the Potency was > 57 µM (inactive).

For the molecule `CCOC(=O)N1CCN(CC(=O)c2c(C)[nH]c3ccccc23)CC1`, the Potency was > 57 µM (inactive).

For the molecule `COc1ccc2nc(N3CCCC(O)C3)c(C#N)cc2c1` (stereo unspecified), the Potency is 41.4 µM (inactive).

On to `CCC12CN3CC(CC)(CN(C1)C31C(=O)N(C)c3ccc(C)cc31)C2=O` (stereo unspecified), for which the Potency was > 57 µM (inactive).

Regarding `COc1ccc(CCN2C(=O)c3[nH]nc(-c4ccccc4O)c3C2c2ccc(C)cc2)cc1OC` (stereo unspecified), the Potency was > 57 µM (inactive).

In the case of `Cc1noc(NS(=O)(=O)c2ccc(NC(=O)C34CCC(CC3)C4)cc2)c1C`, the Potency was > 57 µM (inactive).

Consider `CCC(CC)C(=O)Nc1cc(C(=O)OC)cc(C(=O)OC)c1`, for which the Potency is > 57 µM (inactive).

Regarding `O=C(NCc1ccccn1)c1cc2ccccc2oc1=O`, the Potency is > 57 µM (inactive).

For the molecule `Cc1nc(NCc2ccccc2)c(C(N)=O)c2c1COC(C)(C)C2`, the Potency was > 25.6 µM (inactive).

`COc1ccc(N2C(=O)c3cccc4cccc(c34)C2=O)nn1`: the Potency is > 57 µM (inactive).

As for `CCc1nnc(NC(=O)c2nc3nccc(C)n3n2)s1`, the Potency was > 57 µM (inactive).

For the molecule `O=C1CC(Cc2ccccc2)C(=O)N1c1ccc(Cl)cn1` (stereo unspecified), the Potency was > 57 µM (inactive).

As for `CCOC(=O)C1CCN(c2ncnc3c2oc2ccc(Br)cc23)CC1`, the Potency is 10.6 µM (active).

As for `COc1ccc(OC)c2c(N)c(C#N)c(C(F)(F)C(F)(F)F)nc12`, the Potency is > 25.6 µM (inactive).

For the molecule `CC(C)C(=O)N1CCN(CCN=CC2=C(O)CC(c3ccco3)CC2=O)CC1` (stereo unspecified), the Potency is > 57 µM (inactive).

`Cc1cc(C)nc(N2CCN(c3ncnc4c3oc3ccccc34)CC2)n1`: the Potency was > 57 µM (inactive).

Take `COC(=O)c1ccc2c(=O)n(CC3CCCO3)c(=S)[nH]c2c1` (stereo unspecified): the Potency was > 57 µM (inactive).

As for `CCOC(=O)c1cc(-c2nnc(-c3cc(OC)c(OC)c(OC)c3)o2)c(C)nc1C`, the Potency was > 57 µM (inactive).

As to `O=C1Nc2c(Br)cc(Br)cc2C1(O)N1CCOCC1` (stereo unspecified), the Potency was 8.12 µM (active).

As to `CC1CCN(C(=O)Cn2cc(C(=O)c3ccco3)c3ccccc32)CC1`, the Potency is > 57 µM (inactive).

Regarding `O=C(CC1Nc2ccccc2NC1=O)Nc1ccccc1` (stereo unspecified), the Potency is > 11.4 µM (inactive).

`OCCCN1c2ccccc2Nc2nnc(-c3ccccc3)cc21`: the Potency was 6.08 µM (active).

For `CCCCCCn1c(CN2CCCCC2)nc2c1c(=O)n(C)c(=O)n2C`, the Potency is > 57 µM (inactive).

In the case of `CNC(=O)CSc1nnc(CCc2ccccc2)n1-c1ccccc1`, the Potency was > 57 µM (inactive).

Consider `O=C(c1ccccc1)N1CCN(C(=O)N2CCCCC2)CC1`, for which the Potency is > 57 µM (inactive).

As to `O=C(Nc1cnn(Cc2ccc(Cl)cc2)c1)C1CCCC1`, the Potency was > 57 µM (inactive).

On to `COCC(C)n1c(SCc2ccc(C(=O)OC)o2)nc2ccccc2c1=O` (stereo unspecified), for which the Potency is > 57 µM (inactive).

Take `O=C1CCC(C(=O)Nc2ccc(OC(F)F)cc2)N1` (stereo unspecified): the Potency was > 57 µM (inactive).

With `COc1ccc(NC2CC(=O)N(C)C2=O)cc1` (stereo unspecified), the Potency is > 25.6 µM (inactive).

Consider `CCC(=O)N(Cc1cc2cc(OC)ccc2[nH]c1=O)c1ccccc1C`, for which the Potency was > 57 µM (inactive).

As to `COc1cc(OC)cc(C(=O)Nc2ccc(-c3nc4ccccc4o3)c(O)c2)c1`, the Potency was > 57 µM (inactive).

As to `C=CCn1c(C)cc(C(=O)CN2C(=O)c3ccccc3C2=O)c1C`, the Potency was 5.37 µM (active).

Take `Cn1c(=O)c2c(nc(N3CCCCCC3)n2CC(O)COc2ccc(Cl)cc2)n(C)c1=O` (stereo unspecified): the Potency was > 57 µM (inactive).

Turning to `CCn1c(SCC(=O)Nc2nc3ccc(OC)cc3s2)nnc1-c1ccoc1C`, the Potency is > 57 µM (inactive).

In the case of `CCN1CCN(C(=O)c2ccccc2N(C)S(=O)(=O)c2ccc(C)cc2)CC1`, the Potency is > 57 µM (inactive).

As for `CC(=O)c1cc2c(cc1N)OCO2`, the Potency was > 57 µM (inactive).

Turning to `CCCc1cc(=O)oc2c(C)c(O)c(CN3CCCCC3)cc12`, the Potency is > 25.6 µM (inactive).

`Cc1cc(C)c2c(n1)nn1c(N3CCOCC3)cc(C)nc21`: the Potency is > 57 µM (inactive).
